# High-throughput results as filed in PubChem BioAssay.
# Cycloheximide cs – counter-screen hit for Shiga toxin inhibitors, cycloheximide; cell reporter, cycloheximide protein synthesis inhibition counterscreen; max response, %; hit rate 12% among 300,000; AID 2314; in the data active means max response mostly above about 13%, no sharp cut-off; inactive means mostly below about 14%; further: read at 38.3 µM for the half of the compounds with a filed dose; 0% is about no effect
# Pf growth 96h – inhibits malaria parasite growth, 96 h. P. falciparum luciferase reporter growth, 96 h. Potency, µM (doses to about 28.7 µM), for inactives: at the highest dose activity change, negative = inhibition, actives largely listed as inhibitors. hit rate 6.9% among 320,000. AID 504834; further: potency means the concentration at half of the fitted maximal effect; on the % scale 0 is the no-effect control and ±100 the full control effect
#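 P. falciparum expressing integrated firefly luciferase, in erythrocytes at 2% hematocrit, 0.05% parasitemia, incubated with compounds 96 h at 37 C, 5% CO2. Growth inhibition read as loss of luminescence; two-generation exposure targets delayed-death apicoplast inhibitors.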
# Pf growth 48h – inhibits P. falciparum growth in the first generation, 48 h; hit rate 5.9% among 310,000; P. falciparum luciferase growth in erythrocytes, 48 h; Potency, µM (series often up to 28.7 µM), for inactives: top-dose activity change, negative = inhibition, hits mostly inhibitors; further: potency means the concentration at half of the fitted maximal effect; on the % scale 0 is the no-effect control and ±100 the full control effect
#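 Luciferase-expressing parasites in RBCs, 2% Hct / 0.1% parasitemia final; RPMI 1640 + 0.5% Albumax; 37 C, 5% CO2, one generation; luminescence read-out, lower signal = inhibition.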
# Shiga toxin inh – Shiga toxin inhibition. Vero cells, Shiga toxin protein synthesis inhibition reporter. inhibition, % at 38.7 µM. hit rate 9.2% among 290,000. AID 2315; in the data active means inhibition mostly above about 28%, no sharp cut-off; inactive means mostly below about 43%; further: 0% is about no effect
# * marks the source's active call; other numbers are inactive results; i = inactive; ? = inconclusive; · = not tested or not shown; ! = not active in a repeat; [ ] = dose if it differs, or a comment. This is a sample that favours compounds with a hit; in the whole collection about 21% have one here. Unless noted, the call rests on the fitted dose curve; in most records, active means well fitted inhibition curve with a large enough effect; inconclusive means small, poorly fitted or top-dose-only effect, or another doubt; inactive means no such curve, though single readings can be large or run the other way.
SMILES,Cycloheximide cs,Pf growth 96h,Pf growth 48h,Shiga toxin inh
Brc1c(-c2ccc3c(c2)OCO3)nc2ncccn12,20*,?,67%,33*
O=C1CC(c2ccccc2)CN1C(=O)c1ccccc1 (stereo not drawn),16*,0%,15%,38
COc1ccc(CCC(=O)OCC(=O)Nc2ccc(OC)c(OC)c2)cc1OC,-3,19%,?,-9
Cc1ccc(CNC(=O)CNC(=O)[C@@H]2Cc3ccccc3CN2C(=O)OC(C)(C)C)cc1,-6,-17%,?,-5
COc1ccc(C(CNC(=O)c2ccc(C)o2)N2CCOCC2)cc1 (stereo not drawn),·,14%,-28%,·
O=C(c1ccccc1)C1CCN(C(=O)C2CCC(=O)N(Cc3ccccc3F)C2)CC1 (stereo not drawn),10,?,?,20
CCCn1c2ccc(F)cc2c2nnc(NN)nc21,-5,1%,?,-5
COc1ccc(NC(=O)N2c3ccccc3C(C)=CC2(C)C)cc1,20*,37%[5.75 µM],-12%[5.75 µM],38*
CCc1cc(C(c2ccncc2)N2CCN(C)CC2)c(NC(=O)c2ccccc2)s1 (stereo not drawn),5,?,13µM*,-5
Cc1cccc(OCC(=O)N2CCN(C(=O)Cc3ccccc3)CC2)c1,1,28%,11%,-8
Cc1cc(C(=O)N/N=C/C(Cl)=C/c2ccccc2)c(C)o1,27*,10µM*,9.3µM*,43*
CC1CN(C(=O)CCC(=O)NCc2ccc(Cl)cc2)c2ccccc2O1 (stereo not drawn),3,4%,-16%,-3
COc1ccc(-c2nc3cc([N+](=O)[O-])ccc3o2)cc1,40*,21%,i,99*
COc1cc(NS(=O)(=O)c2ccc(C)cc2C)cc(OC)c1OC,3,3.3µM*,6.6µM*,-12
O=C(Cn1c(-c2ccccc2)c[n+]2ccsc12)c1ccc([N+](=O)[O-])cc1,21*,?,11%,71*
O=C(Nc1ccc(C(=O)N2CCCc3ccccc32)cc1)c1cccs1,-1,-28%,-27%,12
NS(=O)(=O)c1ccc(NCc2c(F)cccc2Cl)cc1,8,20%,91%,27
CSc1ccccc1NC(=S)NCc1ccc(Cl)cc1,37*,?,-5%,151*
Cc1ccc(S(=O)(=O)Nc2ccccc2CNc2ccccn2)cc1,22*,6.6µM*,13µM*,37*
CC1(c2ccccc2)CC(C)(C)n2c(O)c(C3=NC(=S)NC3=O)c3cccc1c32 (stereo not drawn),-4,0%,-2%,-5
COc1ccc(NS(=O)(=O)c2cc(NC(=O)C3CCCO3)ccc2N2CCCCC2)cc1 (stereo not drawn),0,?,5.2µM*,4
COc1ccc(C(=O)NNC(=S)NC(=O)c2ccc(OC)cc2)cc1,5,9.3µM*,-9%,·
O=C(CSc1ccc(Cl)cc1)N1CCCC1,46*,14%,50%,65
O=C(O)CSc1nnc(CSc2nc3ccccc3s2)n1-c1ccccc1,1,-1%,7%,-12
CC(OC(=O)c1ccc(-c2ccc([N+](=O)[O-])cc2)o1)C(=O)NC(N)=O (stereo not drawn),5,?,41%,13
SMILES,Cycloheximide cs,Pf growth 96h,Pf growth 48h,Shiga toxin inh
O=C(NC1CCCCC1)C(c1ccncc1)N(Cc1ccc2c(c1)OCO2)C(=O)C(F)(F)F (stereo not drawn),-2,2.1µM*,9.3µM*,-3
COc1ccc(-c2nc(C)sc2CC(=O)O)cc1OC,8,34%,-6%,-15
COc1cc(C(=O)c2nccc3cc(OC)c(OC)cc23)c([N+](=O)[O-])cc1OC,-3,?,?,-5
COc1cc(-n2c(C)nc3cccnc32)c(Cl)cc1C(=O)O,20*,?,10%,44
Cc1ccc(C2Nc3cccc4cccc(c34)N2)s1,5,?,?,20
CC1CC(C)CN(CCCNC(=O)C2CCN(c3ncnc4c3sc3cccc(F)c34)CC2)C1 (stereo not drawn),-1,?,?,30
O=C(O)CC/C(=N\Nc1ccccc1[N+](=O)[O-])c1cccs1,47*,0%,42%,58*
Cc1onc(-c2ccccc2Cl)c1C(=O)NC(=S)Nc1ccc(C(C)C)cc1,3,13µM*,5.2µM*,36
COc1ccc(-c2nc(CSCC(=O)NC3CCN(Cc4ccccc4)CC3)c(C)o2)cc1OC,14,10µM*,?,-5
COc1cccc(-c2nnc3n2N=C(c2c(OC)cccc2OC)CS3)c1OC,-5,·,·,-4
Oc1cc(Nc2ccccc2)cc2cccnc12,·,2.6µM*,2.1µM*,·
O=C(NNC(=O)C1CC(=O)N(Cc2ccccc2)C1)c1ccc(Br)cc1 (stereo not drawn),2,2.3µM*,26%,-1
O=C(NCCN1CCOCC1)c1ccc2c(c1)N(Cc1ccccc1)C(=O)c1ccccc1S2,-3,-18%,?,-8
CC(=O)c1ccc(OCc2cc(C(=O)N(C)Cc3nc4c(C)cccc4[nH]3)no2)cc1,7,-6%,?,18
COc1ccc2cc(C(=O)NCCCN3CCCC3=O)[nH]c2c1,17,37%,25%,35
COc1ccccc1OCC(=O)Nc1cccc(-c2nnc(-c3ccco3)o2)c1,36*,32%[5.75 µM],?,82*
O=C(CN1C(=O)/C(=C\c2cccc(Cl)c2)Oc2ccccc21)N1CCN(c2ccccn2)CC1,11,9.3µM*,23%,12
CC1(C)CC(=O)c2c(O)cc(OCC(=O)N3CCN(c4ccccc4)CC3)cc2O1,-4,?,2%,2
Cc1cc2c(NC3CCCCC3)ncnc2s1,0,-19%,-15%,-4
COc1ccccc1NC(=S)NNC(=O)c1c(Cl)c(C)nn1C,10,?,47%,43*
CN1C(=O)NC(c2cccc(O)c2)C(C(=O)c2cccs2)C1(O)C(F)(F)F (stereo not drawn),57*,171%,-22%,85*
CS(=O)(=O)C1=NSC2=NC(=O)/C(=C\c3ccc(OS(=O)(=O)c4ccccc4)cc3)C(=N)N21,16*,?,14%,34*
CCOC(=O)Cc1ccc(-c2ccccc2)cc1,·,?,-15%,·
COc1ccc2c(c1)C(=O)c1ccccc1CO2,53*,?,·,117*
COC(=O)c1cc(S(=O)(=O)n2nc(C)c(Br)c2C)c(Cl)cc1Cl,-1,?,·,-16
CCCOc1ccc(C(=O)Nc2ccc(S(=O)(=O)Nc3cc(C)nc(C)n3)cc2)cc1,-2,?,6%,1
CSc1ccccc1NC(=O)Nc1cccc(Cl)c1Cl,10*,36%,·,-6
C=CC(=O)NCc1ccc(-c2csnn2)cc1,-1,-1%,-21%,-15
COc1ccc(C2(C(=O)Nc3ccc(S(=O)(=O)Nc4nc(C)cc(C)n4)cc3)CCCC2)cc1OC,0,146%,-16%,-19
CCOc1ccc2c(c1)C(C)=CC(C)(C)N2C(=O)Nc1ccccc1,29*,15µM*,·,14
